Screening data deposited in PubChem by Broad Institute.
aSyn UTR act = Activators via SNCA 5'UTR binding, MLPCN. activity score, % (tested at 7.5 µM), hits read low. alpha-synuclein 5'UTR reporter, activators screen. 300,000 compounds, 7.1% hits. AID 1814; in the data active = activity score below about -60%
Large screens that a line does not name were inactive. These entries were drawn from the full list.

O=C(Nc1ncc(Cc2ccccc2)s1)C1COc2ccccc2O1 (stereo not given)	aSyn UTR act -190
O=C(c1ccc2c3n(nc2c1)-c1ccc(Cl)cc1CO3)N1CCOCC1	aSyn UTR act -109
O=[N+]([O-])c1nn(-c2ccc3c(c2)OCCO3)n(O)c1=NC1CCCC1	aSyn UTR act -108
CNC(=S)N1CCN(c2nc3ccccc3s2)CC1	aSyn UTR act -75
CC(C)c1ccc(N(C(=O)c2ccco2)C(C(=O)NC2CCCC2)c2ccncc2)cc1 (stereo not given)	aSyn UTR act -149.5
O=C(/C=C/c1ccccc1)NCCc1ccccc1	aSyn UTR act -153.8
Cn1c(N/N=C/c2c[nH]c3ccccc23)nc2ccccc21	aSyn UTR act -126
OCCN(CC#CCn1c2ccccc2c2ccccc21)CCO	none
Cc1ccn(-c2cc(O)c(-n3ccc(C)n3)cc2O)n1	aSyn UTR act -85
COC(=O)c1c(C)[nH]c(C(=O)/C=C/c2ccccc2F)c1C	aSyn UTR act -245
CN(C)CCCN(C(=O)c1ccc(Br)s1)c1nc2cc3c(cc2s1)OCCO3	aSyn UTR act -69
COc1ccccc1C(=O)O/N=C(\N)c1ccccc1Cl	aSyn UTR act -139
COc1ccc(-c2csc(NC(=O)CSc3nc(SC)ns3)n2)cc1	aSyn UTR act -102
CC(/C=C1\SC(=Nc2cccnc2)NC1=O)=C\c1ccccc1	aSyn UTR act -113
Cc1ccc(C(=O)Nc2ccc(C(F)(F)F)n(C)c2=O)cc1	aSyn UTR act -144.6
COc1cccc(Nc2nnc(SCc3nc4ccccc4s3)s2)c1	aSyn UTR act -208
N#C/C(=N/Nc1ccc([N+](=O)[O-])cc1)C(=N)N1CCCCC1	aSyn UTR act -86
O=c1oc2cc(O)ccc2cc1-c1ccccc1	aSyn UTR act -147
COc1ccc(NC2=C3CC(C)CC=C3N(c3ccc(OC)cc3)C2=O)cc1 (stereo not given)	aSyn UTR act -84
COCCn1c(C)cc(C(=O)CSc2nnc(C)s2)c1C	none
CCCCOC(=O)Nc1ccc(C(C)C)cc1	aSyn UTR act -276
CC1=NNC(=O)/C1=C\c1cn(-c2ccccc2)nc1-c1ccc(Cl)cc1	none
O=c1c2cc(Br)ccc2[nH]c(=S)n1Cc1ccccn1	aSyn UTR act -70
CC(C)CC(=O)Nc1ccc(-c2nnn(CC(=O)NCc3ccco3)n2)cc1	aSyn UTR act -102
O=C1NC(=Nc2ccc3ccccc3c2)S/C1=C/c1ccco1	aSyn UTR act -91
CCCOC(=O)c1ccc(NC(=O)c2ccoc2C)cc1	aSyn UTR act -154
Cc1cccc(C2NC(=O)c3c(sc(C)c3C)N2)c1O (stereo not given)	aSyn UTR act -86.9
Clc1ccc(-c2cn3cccnc3n2)cc1	aSyn UTR act -132.1
Cc1cc(C)c2c(N)c3ccccc3nc2n1	aSyn UTR act -623
CCCS(=O)(=O)c1nc(S(=O)(=O)c2ccc(C)cc2)c(N2CCOCC2)s1	aSyn UTR act -62
Cn1c2ccccc2c2cc(C(=O)N3CCN(CCO)CC3)sc21	aSyn UTR act -86
Cc1csc(N/N=C/c2ccccc2F)n1	aSyn UTR act -200
CCCC(=O)Nc1ccc(NC(=O)c2cc3ccccc3o2)c(OC)c1	aSyn UTR act -222
Cc1cccc(NC(=O)Nc2ccc([N+](=O)[O-])cc2)n1	aSyn UTR act -97.2
Cc1ccc(/C=C(\C#N)c2nc3ccccc3[nH]2)s1	aSyn UTR act -229
O=C(c1ccc2oc(CCc3ccccc3)nc2c1)N1CC[C@H](O)C1	aSyn UTR act -134.1
CCOC(=O)C1(Cc2cccc(Cl)c2)CCCN(C(=O)c2ccnn2C)C1 (stereo not given)	aSyn UTR act -85
C/C(=N\NC(=O)c1ccn(C)n1)c1ccc(NC(=O)c2cccc(F)c2)cc1	aSyn UTR act -86
CCOC(=O)c1ccc(NC(=O)CC2SCCNC2=O)cc1 (stereo not given)	aSyn UTR act -81.4
c1cc(-c2noc(CCC3CCCC3)n2)ccn1	aSyn UTR act -79
Cc1ccc2nc(N3C(=O)C(O)=C(C(=O)c4ccco4)C3c3ccc(C)o3)sc2c1 (stereo not given)	aSyn UTR act -82
CCNc1oc(COc2cccc(C)c2)nc1C#N	aSyn UTR act -95
CCOC(=O)c1nn(-c2ccc3ccccc3c2)cc1O	aSyn UTR act -134
CC(C)COc1ccc(C(=O)Nc2sc3c(c2C(=O)O)CC(C)(C)OC3)cc1	none
CN1CCN(CC/C=C2/c3ccccc3Sc3ccc(S(=O)(=O)N(C)C)cc32)CC1	aSyn UTR act -97
Clc1cnc(N/N=C/c2cccs2)c(Cl)c1	aSyn UTR act -192.6
COc1cc2c(O)c3c(c(-c4ccc5c(c4)OCO5)c2cc1OC)C(=O)OC3	none
CCOc1ccccc1NC(=O)c1oc2ccccc2c1NC(=O)C1CCCO1 (stereo not given)	aSyn UTR act -63
COc1ccc(/C=C/c2nc3ccccc3n2Cc2ccc(OC)c(OC)c2)cc1	aSyn UTR act -191
CN(C)S(=O)(=O)c1cccc(-c2nnc(-c3ccccc3)o2)c1	aSyn UTR act -113.0
Nc1ccc(SCc2nc3cccc4c3n2CCC4)cc1	aSyn UTR act -99
Cc1ccccc1C(=O)Nc1ccc(Br)cn1	aSyn UTR act -76.5
O=C1C(Nc2ccccc2)=C2CCCC=C2N1c1ccccc1	aSyn UTR act -163.2
CCOC(=O)c1nn(-c2ccc(C)cc2)cc1C(=O)c1ccccc1	aSyn UTR act -120
CCOc1cc(/C=C2/SC(=S)N(C)C2=O)ccc1Oc1ccc([N+](=O)[O-])cc1[N+](=O)[O-]	aSyn UTR act -62.0
Cc1ccc2nc(-c3ccncc3)[nH]c2c1	aSyn UTR act -120
O=C(NC(=S)Nc1nc2c(ccc3ccccc32)s1)c1cccs1	aSyn UTR act -63.2
Cc1ccc(/C=C2\SC(=S)N(CCCC(=O)NC3CCCC3)C2=O)cc1	none
O=C(Nc1ccccc1O)c1c(O)c2c([nH]c1=O)CCCC2	aSyn UTR act -182
CN(C)C(=O)c1cc(C(=O)c2ccc(F)cc2F)c[nH]1	aSyn UTR act -72
C/C(=N\NC(=O)c1nc2ccccn2c1C)c1ccco1	aSyn UTR act -135
O=C(Nc1ccc(S(=O)(=O)N2CCc3ccccc32)cc1)c1ccc2c(c1)OCO2	aSyn UTR act -73
O=C(NC(=S)Nc1ccc2c(c1)OCCO2)c1ccccc1F	aSyn UTR act -155
CCOC(=O)c1c(C)[nH]c(C(=O)CSc2nccc(C)n2)c1C	aSyn UTR act -129
c1ccn(-c2ccc(-c3ccn[nH]3)cc2)c1	aSyn UTR act -164
Cc1cc(N2CCN(c3ccc([N+](=O)[O-])c4cccnc34)CC2)c2ccccc2n1	none
O=C(Cn1cc(SCc2cccc(Cl)c2)c2ccccc21)N1CCOCC1	aSyn UTR act -152.6
O=C(COC(=O)c1cccs1)Nc1nc(-c2ccccc2)cs1	aSyn UTR act -90
O=C1C(N2CCOCC2)=C(n2nnc3ccccc32)C(=O)c2ccccc21	none
O=C(/C=C/Nc1ccc(Oc2ccccc2)cc1)c1ccco1	aSyn UTR act -201
O=C(O)c1ccccc1CSc1nc2ccccc2o1	aSyn UTR act -114
CCn1nnc(NC(=O)c2ccc(C(C)(C)C)cc2)n1	aSyn UTR act -112
Cc1c(C(=O)Nc2ccc(Cl)cn2)oc2ccccc12	aSyn UTR act -91
Cc1ccc(-n2c(C)c(C)c3c(NCCO)ncnc32)cc1	aSyn UTR act -107
C/C(=N\NC(=O)c1ccccc1F)c1cccc(NC(=O)c2ccccc2)c1	aSyn UTR act -94
O=C1NC(=S)N/C1=C\C=C\c1ccccc1	aSyn UTR act -104
CCC(Sc1nnnn1C)C(=O)Nc1ccc(C(C)=O)cc1 (stereo not given)	aSyn UTR act -73
c1cncc(-c2nc(-c3ccc4c(c3)OCCO4)cs2)c1	aSyn UTR act -94
COc1ccc(-c2csc(NC(=O)CSc3nc(C)cs3)n2)cc1	aSyn UTR act -153
